Assay results as given in PubChem BioAssay AID1159580 (chemical genetic matrix, 2015).
Where “and” joins values, the source holds several entries; their conditions need not be identical. Equal values may be shown once. The campaign covered roughly 5,500 compounds. About 2,000 (36%) were called active. Roughly 18% stayed inconclusive and do not appear here. Rule as the data show it: active = normalized growth mostly below about 0.91 (no sharp cut-off); inconclusive = no clear call, values can overlap the other calls; inactive = mostly above about 0.92. Some of the results follow.

Test: chemical genetic growth profiling, strain panel (AID 1159580);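 also: tested at 20 µM; growth read once vehicle control cultures reached saturation at 30 °C; 1 = growth at the plate median or of vehicle wells; lower values mean less growth of the strain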
Conditions: S. cerevisiae deletion strains, growth OD

Measured: normalized growth

Cn1nnnc1SCC1=C(C(=O)O)N2C(=O)C(NC(=O)C(OC=O)c3ccccc3)C2SC1 (stereo unspecified)
inactive: locus YAL021C, strain ccr4, active compounds read low 1.02 | locus YAL026C, strain drs2, active compounds read low 0.999 | locus YAL030W, strain snc1, active compounds read low 1 | locus YBL061C, strain skt5, active compounds read low 1.01 | locus YBR009C, strain hhf1, active compounds read low 1.04 | locus YBR021W, strain FUR4, active compounds read low 0.986 | locus YBR023C, strain chs3, active compounds read low 0.998 | locus YBR171W, strain sec66, active compounds read low 0.984 | locus YBR229C, strain ROT2, active compounds read low 1 | locus YBR231C, strain swc5, active compounds read low 1.01 | locus YBR279W, strain paf1, active compounds read low 0.999 | locus YCL011C, strain gbp2, active compounds read low 1 | locus YCL016C, strain dcc1, active compounds read low 1 | locus YCL029C, strain bik1, active compounds read low 1.03 | locus YCL061C, strain MRC1, active compounds read low 0.991 | locus YCL069W, strain vba3, active compounds read low 0.992 | locus YCR088W, strain abp1, active compounds read low 0.998 | locus YDL005C, strain med2, active compounds read low 0.991 | locus YDL035C, strain GPR1, active compounds read low 1.01 | locus YDL040C, strain nat1, active compounds read low 1 | locus YDL074C, strain BRE1, active compounds read low 1.02 | locus YDL101C, strain DUN1, active compounds read low 1.01 | locus YDL134C, strain PPH21, active compounds read low 1.01 | locus YDL185W, strain tfp1, active compounds read low 1.01 | locus YDL192W, strain arf1, active compounds read low 1.02 | locus YDR001C, strain nth1, active compounds read low 0.991 | locus YDR069C, strain doa4, active compounds read low 1 | locus YDR101C, strain arx1, active compounds read low 1.03 | locus YDR137W, strain rgp1, active compounds read low 1.02 | locus YDR150W, strain NUM1, active compounds read low 1 | locus YDR159W, strain sac3, active compounds read low 0.979 | locus YDR162C, strain NBP2, active compounds read low 1.01 | locus YDR195W, strain ref2 0.949 | locus YDR297W, strain sur2, active compounds read low 0.992 | locus YDR318W, strain mcm21, active compounds read low 1.02 | locus YDR334W, strain swr1, active compounds read low 0.995 | locus YDR335W, strain msn5, active compounds read low 1 | locus YDR388W, active compounds read low 1.02 | locus YDR392W, strain spt3, active compounds read low 0.995 | locus YDR502C, strain sam2, active compounds read low 1.02 | locus YEL003W, strain gim4, active compounds read low 1 | locus YEL037C, strain rad23, active compounds read low 0.994 | locus YEL061C, strain CIN8 (second series), active compounds read low 0.991 | locus YEL061C, strain CIN8, active compounds read low 1 | locus YER015W, strain faa2, active compounds read low 1 | locus YER016W, strain bim1, active compounds read low 0.997 | locus YER110C, active compounds read low 1.03 | locus YER111C, strain swi4, active compounds read low 0.998 | locus YER155C, strain BEM2 (second series), active compounds read low 0.977 | locus YER155C, strain BEM2, active compounds read low 0.99 | locus YER167W, strain BCK2, active compounds read low 1 | locus YFR010W, strain ubp6, active compounds read low 0.995 | locus YGL078C, strain dbp3, active compounds read low 1.03 | locus YGL086W, strain mad1, active compounds read low 1.01 | locus YGL167C, strain pmr1, active compounds read low 1 | locus YGL173C, strain kem1, active compounds read low 0.997 | locus YGL227W, strain vid30, active compounds read low 0.993 | locus YGL240W, strain doc1, active compounds read low 0.978 | locus YGL248W, strain PDE1, active compounds read low 1.01 | locus YGL253W, strain hxk2, active compounds read low 1.01 | locus YGR078C, strain PAC10, active compounds read low 0.994 | locus YGR135W, strain pre9, active compounds read low 1.02 | locus YGR229C, strain SMI1, active compounds read low 1.01 | locus YGR252W, strain gcn5, active compounds read low 1.03 | locus YHR013C, strain ard1, active compounds read low 1 | locus YHR027C, strain rpn1, active compounds read low 0.995 | locus YHR030C, strain SLT2, active compounds read low 0.999 and 1.01 | locus YHR079C, strain IRE1 (second series), active compounds read low 1.02 | locus YHR079C, strain IRE1, active compounds read low 0.985 | locus YHR094C, strain hxt1, active compounds read low 1.03 | locus YHR129C, strain ARP1, active compounds read low 0.998 | locus YHR142W, strain chs7, active compounds read low 1.02 | locus YHR200W, strain rpn10, active compounds read low 1.02 | locus YIL066C, strain RNR3, active compounds read low 1 | locus YIL073C, strain SPO22, active compounds read low 1.07 | locus YIL125W, strain kgd1, active compounds read low 1.01 | locus YIR030C, strain dcg1, active compounds read low 1.03 | locus YJL092W, strain hpr5, active compounds read low 0.993 | locus YJL095W, strain BCK1 (second series), active compounds read low 1.01 | locus YJL095W, strain BCK1, active compounds read low 1 and 0.969 | locus YJL115W, strain asf1, active compounds read low 0.985 | locus YJL129C, strain trk1, active compounds read low 1 | locus YJL134W, strain LCB3, active compounds read low 1 | locus YJL154C, strain vps35, active compounds read low 1 | locus YJL164C, strain tpk1, active compounds read low 1.01 | locus YJL166W, strain qcr8, active compounds read low 1.01 | locus YJL168C, strain set2, active compounds read low 1.01 | locus YJL187C, strain SWE1 (second series), active compounds read low 1 | locus YJL187C, strain SWE1, active compounds read low 0.986 | locus YJR043C, strain POL32, active compounds read low 1.01 | locus YJR066W, strain TOR1, active compounds read low 0.954
